Where “and” joins values, the source holds several entries; their conditions need not be identical. Identical values can stand only once. Inconclusive results are not listed. Where a call stands in place of a potency, no number is given. Where a structure was tested more than once in an assay, its records may differ in their call. Calls of active or inactive are those of the source. Unless noted, calls come from the whole dose curve.
Legend:
[1] = Nuclear factor erythroid 2-related factor 2/antioxidant responsive element (Nrf2/ARE) small molecule agonists: qHTS cell viability counter screen in human keratinocytes (AID 1919968; active = well fitted curve in the direction sought with a large enough effect in the repeat runs; an effect the other way counts as inactive or inconclusive; note: nearly all actives have a fitted effect of over 55% in size)
Summary of the method: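 Viability counter-screen: KeratinoSens reporter cells, DMSO-delivered compounds, 23 h at 37 C, CellTiter-Fluor fluorescence.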

[2] = Nuclear factor erythroid 2-related factor 2/antioxidant responsive element (Nrf2/ARE) small molecule agonists: luciferase reporter gene qHTS assay in human keratinocytes (AID 1919969); note: nearly all actives have a fitted effect of over 35% in size; note: potency is the fitted concentration of half-maximal effect
[3] = target: Gonadotropin-releasing hormone receptor (Homo sapiens) (UniProt P30968); test: Human gonadotropin-releasing hormone receptor (GnRHR) small molecule agonists, calcium flux assay in GnRHR-HEK293 cells (AID 1920063); note: nearly all actives have a fitted effect of over 35% in size
Summary of the method: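 Tox21-format agonist screen using human GnRHR-expressing HEK293 cells and a fluorescent calcium dye; kinetic 3-min fluorescence reading after compound addition, 15-point concentration series run in triplicate.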

[4] = target: KiSS-1 receptor (Homo sapiens) (UniProt Q969F8); test: Human kisspeptin (KISS1R) small molecule agonists, calcium flux assay in KISS1R-HEK293 cells (AID 1920064; active = well fitted curve in the direction sought with a large enough effect in the repeat runs; an effect the other way counts as inactive or inconclusive)
Summary of the method: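 Intracellular calcium mobilization in KISS1R-HEK293 cells was recorded by fluorescence (Ex/Em 480/540) for 3 min following compound addition to cells pre-loaded 1 h with calcium dye.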

[5] = G protein-coupled receptor (GPCR) small molecule agonists, calcium flux assay: HEK293 wild type cell line counter screen (AID 1920065)
Summary of the method: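 In this agonist-mode screen, ATP is the positive control and DMSO the vehicle. Cells grow 18 h before a 1 h dye incubation at 37 C; signal is taken at Ex/Em 480/540 over 3 min.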

[6] = p53 small molecule agonists, cell-based qHTS assay with human liver microsomes (AID 1963577);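 note: p53 response element beta-lactamase reporter cells with liver microsomes plus NADPH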
Summary of the method: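 Steps: plate p53RE-bla cells, incubate 5 h at 37 C; add compound in DMSO; add microsomes (0.5 mg/mL final) and NADPH (0.5 mg/mL final); incubate 16 h at 37 C; add LiveBLAzer, 2 h RT; read fluorescence.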

[7] = p53 small molecule agonists, cell-based qHTS assay with rat liver microsomes (AID 1963578)
Summary of the method: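 Metabolic activation is supplied by rat liver microsomes with NADPH (each 0.5 mg/mL final). p53RE-bla cells incubate with compound 16 h at 37 C; reporter activity is measured by LiveBLAzer fluorescence.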

[8] = p53 small molecule agonists, cell-based qHTS assay with human liver microsomes: qHTS cell viability counter screen (AID 1963579); note: nearly all actives have a fitted effect of over 45% in size
Summary of the method: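 After the 460/530 nm beta-lactamase read, CellTiter-Glo was added to the same wells and luminescence measured after 30 min at room temperature, giving viability of p53RE-bla cells treated 16 h with compounds plus microsomes and NADPH.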

[9] = p53 small molecule agonists, cell-based qHTS assay: qHTS cell viability counter screen (AID 1963581); note: nearly all actives have a fitted effect of over 45% in size
Summary of the method: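 Compounds are pinned onto HCT-116 p53RE-bla cells and left 16 h at 37 C. Following the reporter FRET read, ATP is quantified by CellTiter-Glo luminescence after 30 min at room temperature.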

[10] = p53 small molecule agonists, cell-based qHTS assay (AID 1963582; active = well fitted activation curve with a large enough effect in the signal ratio in the repeat runs, not every such curve was filed as active; the % refers to the signal ratio)
Summary of the method: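 Agonist activity was scored from beta-lactamase FRET fluorescence in p53RE-bla cells treated 16 h at 37 C with compounds in DMSO, substrate incubation being 2 h at room temperature.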

[11] = target: 5-hydroxytryptamine receptor 2A (Homo sapiens) (UniProt P28223); test: 5-hydroxytryptamine receptor 2A (HTR2A) small molecule antagonists, cell-based qHTS assay (AID 1963586); note: nearly all actives have a fitted effect of over 45% in size
Summary of the method: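 Antagonist-mode intracellular calcium assay: DOI (4 nM) added after 5 min compound pre-incubation at room temperature to dye-loaded HTR2A-CHO cells. Fluorescence followed for 3 min, sampled every second.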

[12] = target: 5-hydroxytryptamine receptor 2A (Homo sapiens) (UniProt P28223); test: 5-hydroxytryptamine receptor 2A (HTR2A) small molecule agonists, cell-based qHTS assay (AID 1963587); note: nearly all actives have a fitted effect of over 30% in size
Summary of the method: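 CHO cells stably expressing human HTR2A, plated 18 h, loaded with calcium dye 1 h at 37 C. Agonist mode: compounds added and intracellular calcium fluorescence recorded kinetically for 2 min at 1 sec intervals.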

[13] = target: Muscarinic acetylcholine receptor M1 (Homo sapiens) (UniProt P11229); test: Cholinergic receptor muscarinic 1 (CHRM1) small molecule agonists, cell-based qHTS assay (AID 1963589); note: nearly all actives have a fitted effect of over 35% in size
Summary of the method: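 Stable CHRM1-CHO cells (human receptor) were incubated 18 h, dye-loaded for 1 h at 37 C and exposed to test compounds for agonist activity, with calcium-dependent fluorescence followed kinetically.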

[14] = cAMP Responsive Elements (CRE) small molecule agonists, cell-based qHTS assay (AID 1963590)
Summary of the method: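 FRET-based beta-lactamase readout (LiveBLAzer B/G, 2 h RT) quantified CRE activation in HEK 293T CRE-bla cells after 3 h treatment with DMSO-dissolved compounds.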

[15] = cAMP Responsive Elements (CRE) small molecule antagonists, cell-based qHTS assay (AID 1963591; active = well fitted inhibition curve with a large enough effect in the signal ratio in the repeat runs, not every such curve was filed as active; the % refers to the signal ratio)
Summary of the method: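 qHTS in CRE-bla HEK 293T cells: compound in DMSO, then 0.25 uM NKH477 (final), 3 h at 37 °C/5% CO2; beta-lactamase FRET read-out after 2 h substrate incubation.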

[16] = target: Beta-2 adrenergic receptor (Homo sapiens) (UniProt P07550); test: Adrenergic beta2 receptor (ADRB2) small molecule antagonists, cell-based qHTS assay (AID 1963592); note: series mostly up to about 92 µM; nearly all actives have a fitted effect of over 50% in size
Summary of the method: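 Cells (CHO, stable ADRB2 overexpression) incubated 18-20hr at 37C; compounds added from DMSO; agonist mix (1nM isoproterenol, 100uM IBMX, 25uM Ro-20-1724) added; 0.5hr RT; d2-cAMP and anti-cAMP-cryptate added; 1hr RT; 665/615 nm read.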

[17] = target: D(2) dopamine receptor (Homo sapiens) (UniProt P14416); test: Dopamine D2 receptor (DRD2) small molecule agonists, cell-based qHTS assay (AID 1963594); note: nearly all actives have a fitted effect of over 35% in size
Summary of the method: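 HEK293 cells stably expressing human DRD2, pre-treated with PDE inhibitor Ro20-1724 (0.1 mM final) and compound 10 min at room temperature, then stimulated with NKH477 (200nM […]) for 30 min. cAMP read by HTRF (665/620 nm).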

[18] = target: D(2) dopamine receptor (Homo sapiens) (UniProt P14416); test: Dopamine D2 receptor (DRD2) small molecule antagonists, cell-based qHTS assay (AID 1963595; active = well fitted inhibition curve with a large enough effect in the signal ratio in the repeat runs, with a control signal flat; the % refers to the signal ratio)
Summary of the method: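 Readout: HTRF cAMP, cAMP-d2 competing with cellular cAMP for anti-cAMP cryptate, read after 1 h. Cells: DRD2-HEK293. Conditions: 0.1 mM Ro20-1724, 12 nM quinpirole, 200 nM NKH477, 30 min RT.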

[19] = p53 small molecule agonists, cell-based qHTS assay with rat liver microsomes: qHTS cell viability counter screen (AID 1963580); note: nearly all actives have a fitted effect of over 45% in size
Summary of the method: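 p53RE-bla HCT-116 cells were exposed 16 h at 37 C to compounds with rat liver microsomes (0.5 mg/mL) and NADPH (0.5 mg/mL). Viability was measured in the same wells as ATP content by CellTiter-Glo luminescence.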

[20] = target: Beta-2 adrenergic receptor (Homo sapiens) (UniProt P07550); test: Adrenergic beta2 receptor (ADRB2) small molecule agonists, cell-based qHTS assay (AID 1963593);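 note: CHO cells stably overexpressing human ADRB2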
Summary of the method: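 CHO cells stably over-expressing ADRB2 were plated overnight at 37C, then dosed with compounds plus a stimulation mix containing 100uM IBMX and 25uM Ro-20-1724 for 0.5hr at room temperature. cAMP was measured by HTRF competition, 1hr.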

Muscarinic acetylcholine receptor M1 (Homo sapiens), sequence (P11229 whole entry, looked up): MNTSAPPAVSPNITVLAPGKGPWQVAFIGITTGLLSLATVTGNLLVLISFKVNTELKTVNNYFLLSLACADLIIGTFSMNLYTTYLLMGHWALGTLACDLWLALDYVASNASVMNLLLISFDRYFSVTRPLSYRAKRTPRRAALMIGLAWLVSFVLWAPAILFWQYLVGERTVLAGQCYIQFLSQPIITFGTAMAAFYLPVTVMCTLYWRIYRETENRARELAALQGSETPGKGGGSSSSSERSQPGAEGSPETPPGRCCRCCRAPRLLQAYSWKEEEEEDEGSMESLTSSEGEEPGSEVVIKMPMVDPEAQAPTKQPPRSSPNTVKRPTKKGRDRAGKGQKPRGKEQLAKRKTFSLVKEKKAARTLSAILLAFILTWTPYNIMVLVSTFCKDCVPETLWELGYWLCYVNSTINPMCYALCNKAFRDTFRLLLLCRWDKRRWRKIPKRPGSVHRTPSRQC
D(2) dopamine receptor (Homo sapiens), sequence (P14416 whole entry, looked up): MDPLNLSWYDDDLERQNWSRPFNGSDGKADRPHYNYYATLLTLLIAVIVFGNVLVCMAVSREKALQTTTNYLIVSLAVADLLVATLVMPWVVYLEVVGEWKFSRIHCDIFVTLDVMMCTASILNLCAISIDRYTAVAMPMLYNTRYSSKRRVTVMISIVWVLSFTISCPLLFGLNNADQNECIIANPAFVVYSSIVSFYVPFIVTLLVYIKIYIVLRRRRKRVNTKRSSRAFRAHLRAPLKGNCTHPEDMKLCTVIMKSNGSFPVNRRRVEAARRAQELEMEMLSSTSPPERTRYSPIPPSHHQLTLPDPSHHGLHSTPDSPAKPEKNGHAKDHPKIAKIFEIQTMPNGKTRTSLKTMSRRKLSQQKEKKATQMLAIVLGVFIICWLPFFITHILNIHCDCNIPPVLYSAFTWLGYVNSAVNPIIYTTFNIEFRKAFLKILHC
Gonadotropin-releasing hormone receptor (Homo sapiens), sequence (P30968 whole entry, looked up): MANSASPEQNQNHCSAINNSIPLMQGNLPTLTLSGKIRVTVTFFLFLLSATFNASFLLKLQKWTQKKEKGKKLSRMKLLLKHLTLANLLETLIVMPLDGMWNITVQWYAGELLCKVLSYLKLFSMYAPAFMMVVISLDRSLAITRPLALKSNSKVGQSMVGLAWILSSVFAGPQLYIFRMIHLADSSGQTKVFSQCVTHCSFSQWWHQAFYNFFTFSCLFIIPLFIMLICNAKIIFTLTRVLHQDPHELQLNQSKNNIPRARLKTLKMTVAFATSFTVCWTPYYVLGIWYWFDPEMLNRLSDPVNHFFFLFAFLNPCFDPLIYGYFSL
Beta-2 adrenergic receptor (Homo sapiens), sequence (P07550 whole entry, looked up): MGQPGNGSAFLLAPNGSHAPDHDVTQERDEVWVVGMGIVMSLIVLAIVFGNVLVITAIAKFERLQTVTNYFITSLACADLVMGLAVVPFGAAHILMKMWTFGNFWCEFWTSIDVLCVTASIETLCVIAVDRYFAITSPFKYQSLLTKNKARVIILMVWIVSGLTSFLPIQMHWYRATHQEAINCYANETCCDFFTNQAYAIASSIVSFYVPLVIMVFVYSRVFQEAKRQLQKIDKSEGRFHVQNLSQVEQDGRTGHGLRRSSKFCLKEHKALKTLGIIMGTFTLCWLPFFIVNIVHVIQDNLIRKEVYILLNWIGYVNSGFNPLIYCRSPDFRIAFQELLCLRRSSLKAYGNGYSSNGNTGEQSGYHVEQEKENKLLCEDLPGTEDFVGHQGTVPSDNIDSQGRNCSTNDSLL
KiSS-1 receptor (Homo sapiens), sequence (Q969F8 whole entry, looked up): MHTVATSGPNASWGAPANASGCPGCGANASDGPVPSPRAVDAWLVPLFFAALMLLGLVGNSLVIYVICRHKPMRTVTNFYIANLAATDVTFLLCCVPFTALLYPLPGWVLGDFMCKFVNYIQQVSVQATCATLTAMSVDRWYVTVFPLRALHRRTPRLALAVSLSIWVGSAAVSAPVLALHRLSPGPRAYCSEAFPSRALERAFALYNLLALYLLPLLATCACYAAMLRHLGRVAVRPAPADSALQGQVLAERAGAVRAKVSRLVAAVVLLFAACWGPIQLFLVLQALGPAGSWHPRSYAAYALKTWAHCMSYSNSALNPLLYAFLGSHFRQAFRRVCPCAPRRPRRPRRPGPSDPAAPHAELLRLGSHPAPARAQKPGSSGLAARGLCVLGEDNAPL
5-hydroxytryptamine receptor 2A (Homo sapiens), sequence (P28223 whole entry, looked up): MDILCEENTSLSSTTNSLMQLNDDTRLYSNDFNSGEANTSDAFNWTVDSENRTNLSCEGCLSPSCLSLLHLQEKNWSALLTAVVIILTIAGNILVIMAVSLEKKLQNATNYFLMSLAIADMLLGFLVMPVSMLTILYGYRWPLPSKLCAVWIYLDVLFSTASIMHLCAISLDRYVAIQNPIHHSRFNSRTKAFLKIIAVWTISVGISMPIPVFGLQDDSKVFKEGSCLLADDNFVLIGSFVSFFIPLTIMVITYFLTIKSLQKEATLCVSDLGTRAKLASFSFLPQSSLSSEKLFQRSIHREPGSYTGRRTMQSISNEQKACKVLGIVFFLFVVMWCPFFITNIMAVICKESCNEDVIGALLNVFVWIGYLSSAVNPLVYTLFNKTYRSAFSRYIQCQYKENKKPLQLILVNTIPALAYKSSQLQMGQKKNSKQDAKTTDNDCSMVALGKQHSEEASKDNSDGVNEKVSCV

Compound	Potency [1]	Potency [2]	Potency [3]	Potency [4]	Potency [5]	Potency [6]	Potency [7]	Potency [8]	Potency [9]	Potency [10]	Potency [11]	Potency [12]	Potency [13]	Potency [14]	Potency [15]	Potency [16]	Potency [17]	Potency [18]	Potency [19]	Potency [20]
O=C1CCCC1	inactive	inactive	inactive	inactive	inactive	inactive	inactive	inactive	inactive	inactive	inactive	inactive	inactive	inactive	inactive	inactive	inactive	inactive	–	–
O=C(O)c1ccc(S(=O)(=O)N(Cl)Cl)cc1	inactive	inactive	inactive	inactive	inactive	inactive	inactive	–	inactive	inactive	inactive	inactive	inactive	inactive	inactive	inactive	inactive	–	inactive	inactive
[O-]/[N+](=N\O)c1ccccc1	inactive	68 µM (active) and 34.4 µM (active)	inactive	inactive	inactive	inactive	inactive	inactive	–	inactive	inactive	–	inactive	inactive	inactive	inactive	inactive	inactive	inactive	–
NC(CO)(CO)CO	inactive	inactive	inactive	inactive	inactive	inactive	inactive	inactive	–	inactive	–	–	–	inactive	inactive	inactive	inactive	inactive	–	inactive
CC1(C)S[C@@H]2[C@H](NC(=O)COc3ccccc3)C(=O)N2[C@H]1C(=O)O	inactive	inactive	inactive	inactive	inactive	inactive	–	inactive	inactive	inactive	inactive	inactive	inactive	inactive	inactive	inactive	inactive	inactive	inactive	inactive
COc1ccc(C)cc1N	inactive	inactive	inactive	inactive	inactive	inactive	–	inactive	inactive	inactive	inactive	inactive	inactive	inactive	inactive	inactive	inactive	inactive	inactive	inactive
COC(=O)c1ccccc1O	inactive	68.7 µM (active) and inactive	inactive	inactive	inactive	inactive	inactive	–	inactive	inactive	–	–	–	inactive	inactive	inactive	inactive	inactive	–	inactive
OB(O)O	inactive	inactive	inactive	inactive	inactive	inactive	–	inactive	inactive	inactive	inactive	inactive	inactive	inactive	inactive	–	inactive	inactive	inactive	inactive
CC(=O)c1nccs1	inactive	inactive	inactive	inactive	inactive	inactive	–	inactive	inactive	inactive	inactive	inactive	inactive	inactive	–	inactive	inactive	inactive	inactive	inactive
CCCOC(=O)c1cc(O)c(O)c(O)c1	inactive	inactive	inactive	inactive	inactive	inactive	inactive	–	–	–	inactive	inactive	inactive	–	inactive	inactive	inactive	inactive	inactive	inactive
CCCCCCCCCCCC(=O)OC	inactive	inactive	inactive	inactive	inactive	inactive	–	inactive	inactive	inactive	–	inactive	inactive	inactive	inactive	inactive	inactive	inactive	inactive	inactive
Nc1ccc(S(=O)(=O)Nc2nccs2)cc1	inactive	inactive	inactive	inactive	inactive	inactive	inactive	–	inactive	inactive	–	–	–	inactive	–	inactive	inactive	inactive	inactive	inactive
CCCCOC(=O)CC(CC(=O)OCCCC)(OC(C)=O)C(=O)OCCCC	inactive	inactive	inactive	inactive	inactive	inactive	inactive	–	inactive	inactive	inactive	inactive	inactive	inactive	inactive	inactive	inactive	inactive	inactive	–
Nc1nc2ccccc2[nH]1	inactive	inactive	inactive	inactive	inactive	inactive	–	inactive	inactive	inactive	inactive	inactive	inactive	inactive	–	inactive	inactive	inactive	inactive	–
C=CCNC(N)=S	inactive	inactive	inactive	inactive	inactive	inactive	inactive	–	inactive	inactive	inactive	inactive	–	inactive	inactive	inactive	inactive	inactive	inactive	–
